The record followed here is PubChem BioAssay AID1224860 (National Center for Advancing Translational Sciences (NCATS), 2016).

The assay is described as follows: Compound cytotoxicity measured by an ATP content assay as a counter-screen for lead compounds in human iPSC derived neural progenitor cells (hNPCs). The gist of the method:
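Viability read as luminescent ATP content, 10 min at RT after reagent. Compound incubation of 6, 24 or 72 h on human iPSC-derived neural progenitors pre-cultured 16–20 h; values are percent inhibition.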
A general note: Counterscreens check selectivity or assay interference.

Records with an inconclusive call do not appear. Where a call stands in place of a potency, no number is given. Activity calls are given as the source filed them. The call rests on the fitted dose curve; in most records, active means well fitted cell-killing curve with a large enough effect; inconclusive means small, poorly fitted or top-dose-only effect; inactive means flat fitted curve, though single readings scatter.

As for `CC(=C(CCOC(=O)C(C)C)SSC(CCOC(=O)C(C)C)=C(C)N(C=O)Cc1cnc(C)nc1N)N(C=O)Cc1cnc(C)nc1N`, the Potency entry is “inactive”.
The figure for `CS(=O)(=O)c1ccc(-c2cn3ccccc3n2)cc1` is 7.74 µM (active); for `Nc1ccc(O)c(C(=O)O)c1` it is “inactive”; for `CO[C@H]1C(=O)[C@]2(C)[C@@H](OC)C[C@H]3OC[C@@]3(OC(C)=O)[C@H]2[C@H](OC(=O)c2ccccc2)[C@]2(O)C[C@H](OC(=O)[C@H](O)[C@@H](NC(=O)OC(C)(C)C)c3ccccc3)C(C)=C1C2(C)C` it is “inactive”.
The entry for `O=C(Nc1ncc([N+](=O)[O-])s1)c1cccs1` is “inactive”; for `O=C(O)c1ccccc1NCCc1ccccc1` it is “inactive”; for `CC(C(=O)O)c1ccc(-c2ccccc2)c(F)c1` (stereo unspecified) it is “inactive”.
Next, `CC(C(=O)O)c1ccc(C(=O)c2ccccc2)s1` (stereo unspecified): “inactive”; `O=C(O)[C@@H](c1ccc(OCc2ccc3ccccc3n2)cc1)C1CCCC1`: “inactive”; `CCOC1OC(=O)C[C@H]1NC(=O)[C@@H]1CCCN1C(=O)[C@@H](NC(=O)c1ccc(N)c(Cl)c1)C(C)(C)C` (stereo partly specified): “inactive”.
For the molecule `CC(C)c1ccc2oc3nc(N)c(C(=O)O)cc3c(=O)c2c1`, the Potency was 3.46 µM (active).
The entry for `N[C@H](CSC(c1ccccc1)(c1ccccc1)c1ccccc1)C(=O)O` is “inactive”; for `CC(C(=O)O)c1ccc2c(c1)[nH]c1ccc(Cl)cc12` (stereo unspecified) it is “inactive”.
Next, `c1ccc(CCNc2nc(-c3ccccc3)cs2)cc1`: “inactive”; `CN1CC(=O)N/C1=N/C(=O)Nc1cccc(Cl)c1`: “inactive”.
Next, `O=C(Nc1cc2cc[nH]c2cn1)c1ccccc1`: 0.346 µM (active); `CN1CCN(c2cc3c(nn2)Oc2ccccc2N3C)CC1`: “inactive”; `Cc1cccc(C#Cc2ccccc2)n1`: 9.75 µM (active).
Take `O=C(/C=C/c1ccccc1)NCCO`: the Potency result was “inactive”.
Next, `COc1ccnc2c1CCCCC2S(=O)c1nc2ccccc2[nH]1` (stereo unspecified): “inactive”.
Next, `Nc1cc(C(F)(F)F)ccc1S`: 19.5 µM (active); `COc1cc(NC(C)CCCN)c2ncccc2c1` (stereo unspecified): “inactive”.
The entry for `Cc1c(C(=O)O)c(O)cc2c1C(=O)c1c(O)c([C@@H]3O[C@H](CO)[C@@H](O)[C@H](O)[C@H]3O)c(O)c(O)c1C2=O` is “inactive”; for `Cc1cc(O)c2ccccc2c1O` it is 4.89 µM (active).
For the molecule `CNC(=O)c1ccccc1Sc1ccc2c(/C=C/c3ccccn3)n[nH]c2c1`, the Potency was 7.74 µM (active).
Next, `O=C1C[C@@H](c2ccc(O)cc2)Oc2cc(O)cc(O)c21`: “inactive”; `O=C(/C=C/c1ccc(O)cc1)c1ccc(O)cc1O`: “inactive”.
Next, `Cc1cc(O)c2c(c1)C(=O)c1cc(O)cc(O)c1C2=O`: “inactive”.
The entry for `O=S(=O)(O)c1ccc2nc(-c3ccccc3)[nH]c2c1` is “inactive”; for `Oc1ccc(/C=C/c2cc(O)cc(O)c2)cc1` it is 9.75 µM (active).
`CC[C@]1(O)C[C@H]2CN(CCc3c([nH]c4ccccc34)[C@@](C(=O)OC)(c3cc4c(cc3OC)N(C=O)[C@H]3[C@@](O)(C(=O)OC)[C@H](OC(C)=O)[C@]5(CC)C=CCN6CC[C@]43[C@@H]65)C2)C1`: the Potency entry was “inactive”.
